Laboratory results taken from PubChem BioAssay AID393 (SGCOxCompounds, 2006).
“And” between values parts separate entries of the source, which are not always exact repeats. Equal values may be shown once. The source made the active and inactive calls. How the calls were made is not given here.

These molecules were tested against Serine/threonine-protein kinase pim-1 (Homo sapiens) (UniProt P11309) (assay: compound-induced PIM1 thermal stabilization – biophysical, human, melting temperature shift (AID 393)). Conditions: Thermal shift assay, active compounds read high; at 10 µM, protein 2 µM, buffer 10 mM PIPES, pH 6.5, NaCl 150 mM unless noted.
Serine/threonine-protein kinase pim-1 (Homo sapiens), sequence (P11309 whole entry, looked up): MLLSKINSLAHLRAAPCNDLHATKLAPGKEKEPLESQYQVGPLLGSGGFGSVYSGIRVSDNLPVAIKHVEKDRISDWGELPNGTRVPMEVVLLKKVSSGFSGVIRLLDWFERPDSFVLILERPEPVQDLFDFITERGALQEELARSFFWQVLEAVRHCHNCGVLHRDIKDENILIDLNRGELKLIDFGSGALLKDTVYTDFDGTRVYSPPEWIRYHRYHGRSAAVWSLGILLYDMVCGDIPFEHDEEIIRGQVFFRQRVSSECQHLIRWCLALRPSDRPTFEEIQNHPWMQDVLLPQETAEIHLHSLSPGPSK

Tm shift, active:
c1csc(-c2cnc3ccc(NCC4CC4)nn23)c1 4.75 Celsius [at 5 µM, protein 1 µM, buffer 10 mM HEPES], Cn1cc(C2=C(c3c4n(c5ccccc35)CCC(CN)C4)C(=O)NC2=O)c2ccccc21 (stereo unspecified) 5.8 Celsius [at 10 µM, protein 2 µM, buffer 10 mM Na Citrate, pH 6.5, NaCl 150 mM], COCCNc1ccc2ncc(-c3cccc(Cl)c3)n2n1 6.33 Celsius, CC1N=C2SC=CN2C(=O)C1CCN1CCC(=C(c2ccccc2)c2ccc(F)cc2)CC1 (stereo unspecified) 8.2 Celsius [at 10 µM, protein 2 µM, buffer 10 mM Na Citrate, pH 6.5, NaCl 150 mM] and 6.4 Celsius [at 10 µM, protein 2 µM, buffer 10 mM Na Citrate, pH 6.5, NaCl 150 mM], COc1cc(O)c2c(c1)oc(=O)c1c3cc(O)c(O)cc3oc21 3.8 Celsius [at 10 µM, protein 2 µM, buffer 10 mM Na Citrate, pH 6.5, NaCl 150 mM], Clc1cccc(Nc2ccn3ncc(-c4ccsc4)c3n2)c1 3.99 Celsius [at 10 µM, protein 2 µM, buffer 25 mM HEPES, pH 7.5, NaCl 250 mM], NCCCn1cc(C2=C(c3c[nH]c4ccccc34)C(=O)NC2=O)c2ccccc21 9 Celsius [at 10 µM, protein 2 µM, buffer 10 mM Na Citrate, pH 6.5, NaCl 150 mM], CC(C)[C@@H](CO)Nc1ccc2ncc(-c3cccc(C(F)(F)F)c3)n2n1 8.83 Celsius, Nc1cc2ncnc(Nc3cccc(Br)c3)c2cc1N 3.4 Celsius [at 10 µM, protein 2 µM, buffer 10 mM Na Citrate, pH 6.5, NaCl 150 mM], CC(C)[C@@H](CO)Nc1ccc2ncc(-c3cccc(Cl)c3)n2n1 6.86 Celsius, O=C(O)c1cccc(-c2cnc3ccc(NCC4CC4)nn23)c1 3.62 Celsius, CCC(CO)Nc1ccc2ncc(-c3cccc(C(C)=O)c3)n2n1 (stereo unspecified) 6.85 Celsius, CN(C)CC1CCn2c(c(C3=C(c4cn(C)c5ccccc45)C(=O)NC3=O)c3ccccc32)C1 (stereo unspecified) 4.9 Celsius [at 10 µM, protein 2 µM, buffer 10 mM Na Citrate, pH 6.5, NaCl 150 mM], COc1cccc(-c2cnn3ccc(Nc4cccc(Cl)c4)nc23)c1 6.16 Celsius, Oc1[nH]c2ccccc2c1C=Nc1ccc2c(c1)OCCO2 4.66 Celsius, O=C(O)c1cccc(-c2cnc3ccc(NC4CCOCC4)nn23)c1 9.27 Celsius, CCn1c(O)c(C2=NC(=S)NC2=O)c2ccccc21 3.12 Celsius, CC(C)(C)c1nc2c3cc[nH]c(=O)c3c3cc(F)ccc3c2[nH]1 4.9 Celsius [at 10 µM, protein 2 µM, buffer 10 mM Na Citrate, pH 6.5, NaCl 150 mM], Oc1cccc(-c2cnc3ccc(NC4CCOCC4)nn23)c1 3.66 Celsius, Oc1cccc(-c2cnc3ccc(NCC4CC4)nn23)c1 4.42 Celsius, COc1cc(/C=C/C(=O)CC(=O)/C=C/c2ccc(O)c(OC)c2)ccc1O 4.2 Celsius [at 10 µM, protein 2 µM, buffer 10 mM Na Citrate, pH 6.5, NaCl 150 mM], CC(=O)Nc1cccc(-c2cnc3ccc(NC4CCOCC4)nn23)c1 3.48 Celsius, O=C(c1ccc(Nc2nccc(-c3cc4ccccc4s3)n2)cc1)N1CCC(N2CCCC2)CC1 3.7 Celsius [at 10 µM, protein 2 µM, buffer 10 mM Na Citrate, pH 6.5, NaCl 150 mM], Clc1ccc(-c2cnn3ccc(NCc4cccnc4)nc23)cc1 5.37 Celsius [at 5 µM, protein 1 µM, buffer 10 mM HEPES], CC(C)[C@@H](CO)Nc1ccc2ncc(-c3cccc(OC(F)(F)F)c3)n2n1 8.65 Celsius, CCC(CO)Nc1ccc2ncc(-c3cccc(OC(F)(F)F)c3)n2n1 (stereo unspecified) 9.04 Celsius, O=C1NC(=O)c2c1c1c3ccccc3[nH]c1c1[nH]c3cc(Br)ccc3c21 7.64 Celsius, O=C1NCc2c1c1c3ccccc3[nH]c1c1[nH]c3ccccc3c21 7.8 Celsius [at 10 µM, protein 2 µM, buffer 10 mM Na Citrate, pH 6.5, NaCl 150 mM], Nc1cccc(-c2cnn3ccc(Nc4cccc(Cl)c4)nc23)c1 6.21 Celsius, Clc1cccc(Nc2ccn3ncc(-c4ccc5c(c4)OCO5)c3n2)c1 6.19 Celsius, N=C(N)SCCCn1cc(C2=C(c3c[nH]c4ccccc34)C(=O)NC2=O)c2ccccc21 10.7 Celsius [at 10 µM, protein 2 µM, buffer 10 mM Na Citrate, pH 6.5, NaCl 150 mM]
